The results in this text go back to ChEMBL document CHEMBL1961873, “Compounds: GSK PKIS; Assays: Nanosyn kinase panel” (2012).

The target of test [1] is Tyrosine-protein kinase CSK (Homo sapiens) (UniProt P41240). The following applies: at 1 µM.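 Also: each value is an averaged inhibition reading.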
The target in test [2] is T1, Discoidin domain-containing receptor 2 (Homo sapiens) (UniProt Q16832).
T1 sequence (whole entry): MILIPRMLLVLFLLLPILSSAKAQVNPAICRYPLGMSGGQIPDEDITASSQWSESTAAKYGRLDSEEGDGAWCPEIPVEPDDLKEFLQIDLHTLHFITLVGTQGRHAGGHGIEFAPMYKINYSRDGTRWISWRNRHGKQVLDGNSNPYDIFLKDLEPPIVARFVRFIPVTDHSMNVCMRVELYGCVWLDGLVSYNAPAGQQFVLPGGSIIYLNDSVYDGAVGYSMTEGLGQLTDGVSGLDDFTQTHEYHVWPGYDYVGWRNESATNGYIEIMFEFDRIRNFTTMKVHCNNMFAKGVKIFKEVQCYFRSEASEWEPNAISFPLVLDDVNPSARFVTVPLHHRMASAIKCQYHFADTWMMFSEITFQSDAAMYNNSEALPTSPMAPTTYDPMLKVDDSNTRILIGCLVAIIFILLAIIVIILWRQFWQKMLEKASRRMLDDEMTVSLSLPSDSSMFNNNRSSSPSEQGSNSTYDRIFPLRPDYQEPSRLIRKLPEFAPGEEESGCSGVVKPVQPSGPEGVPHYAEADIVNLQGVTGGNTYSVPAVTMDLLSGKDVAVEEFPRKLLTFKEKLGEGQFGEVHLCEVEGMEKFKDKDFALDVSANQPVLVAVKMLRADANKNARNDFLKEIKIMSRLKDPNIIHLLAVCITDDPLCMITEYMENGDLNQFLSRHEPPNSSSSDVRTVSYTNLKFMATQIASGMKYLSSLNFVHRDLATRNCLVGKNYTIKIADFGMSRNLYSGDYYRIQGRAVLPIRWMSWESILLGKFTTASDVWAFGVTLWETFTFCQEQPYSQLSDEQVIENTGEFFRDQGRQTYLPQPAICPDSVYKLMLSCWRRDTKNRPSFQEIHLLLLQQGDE
The following applies: at 0.1 µM.

Test [3] has as its target T1, Discoidin domain-containing receptor 2 (Homo sapiens). The following applies: at 1 µM.
The target in test [4] is Epidermal growth factor receptor (Homo sapiens) (UniProt P00533). The following applies: at 0.1 µM.
For test [5] the target is unchanged. The following applies: at 1 µM.
Test [6] concerns Epidermal growth factor receptor (Homo sapiens), P00533 [L858R]. The following applies: at 0.1 µM.
Test [7] has the same test system. The following applies: at 1 µM.
Test [8] has as its system Epidermal growth factor receptor (Homo sapiens), P00533 [L861Q]. The following applies: at 0.1 µM.
The test system is the same in test [9]. The following applies: at 1 µM.
Test [10] concerns Epidermal growth factor receptor (Homo sapiens), P00533 [T790M]. The following applies: at 0.1 µM.

The structures appear in SMILES notation.

Chain of Epidermal growth factor receptor (Homo sapiens), P00533 [T790M] (P00533 whole entry T790M): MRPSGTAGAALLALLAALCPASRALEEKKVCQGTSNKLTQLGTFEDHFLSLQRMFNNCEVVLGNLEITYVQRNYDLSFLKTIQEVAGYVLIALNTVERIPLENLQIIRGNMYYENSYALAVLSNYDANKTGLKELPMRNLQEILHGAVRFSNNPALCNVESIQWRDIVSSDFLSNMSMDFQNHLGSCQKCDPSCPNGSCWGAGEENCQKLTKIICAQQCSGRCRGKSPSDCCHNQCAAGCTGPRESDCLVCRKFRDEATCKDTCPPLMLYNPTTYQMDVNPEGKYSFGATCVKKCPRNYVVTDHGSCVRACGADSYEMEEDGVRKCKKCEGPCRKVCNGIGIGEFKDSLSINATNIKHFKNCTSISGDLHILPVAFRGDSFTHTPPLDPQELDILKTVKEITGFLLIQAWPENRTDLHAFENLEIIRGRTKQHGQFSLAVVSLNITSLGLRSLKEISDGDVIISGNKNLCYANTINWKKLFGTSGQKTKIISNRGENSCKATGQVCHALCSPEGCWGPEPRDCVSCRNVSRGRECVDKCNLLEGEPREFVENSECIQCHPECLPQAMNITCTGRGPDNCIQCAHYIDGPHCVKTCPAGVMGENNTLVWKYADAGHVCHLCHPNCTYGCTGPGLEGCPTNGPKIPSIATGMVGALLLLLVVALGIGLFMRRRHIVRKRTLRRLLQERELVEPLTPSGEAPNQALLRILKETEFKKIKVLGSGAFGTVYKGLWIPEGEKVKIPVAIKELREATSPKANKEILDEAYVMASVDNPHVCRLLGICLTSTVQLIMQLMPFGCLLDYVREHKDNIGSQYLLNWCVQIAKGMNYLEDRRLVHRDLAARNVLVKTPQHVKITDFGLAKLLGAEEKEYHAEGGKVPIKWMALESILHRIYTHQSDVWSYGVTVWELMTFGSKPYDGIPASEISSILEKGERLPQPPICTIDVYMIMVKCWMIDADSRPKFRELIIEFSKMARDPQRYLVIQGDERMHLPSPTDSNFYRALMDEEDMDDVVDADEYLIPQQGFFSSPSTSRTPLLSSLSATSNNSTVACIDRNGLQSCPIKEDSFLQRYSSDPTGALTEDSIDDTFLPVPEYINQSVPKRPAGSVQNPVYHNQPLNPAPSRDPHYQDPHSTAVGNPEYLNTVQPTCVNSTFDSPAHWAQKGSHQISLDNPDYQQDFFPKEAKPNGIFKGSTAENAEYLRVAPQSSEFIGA
Chain of Epidermal growth factor receptor (Homo sapiens), P00533 [L858R] (P00533 whole entry L858R): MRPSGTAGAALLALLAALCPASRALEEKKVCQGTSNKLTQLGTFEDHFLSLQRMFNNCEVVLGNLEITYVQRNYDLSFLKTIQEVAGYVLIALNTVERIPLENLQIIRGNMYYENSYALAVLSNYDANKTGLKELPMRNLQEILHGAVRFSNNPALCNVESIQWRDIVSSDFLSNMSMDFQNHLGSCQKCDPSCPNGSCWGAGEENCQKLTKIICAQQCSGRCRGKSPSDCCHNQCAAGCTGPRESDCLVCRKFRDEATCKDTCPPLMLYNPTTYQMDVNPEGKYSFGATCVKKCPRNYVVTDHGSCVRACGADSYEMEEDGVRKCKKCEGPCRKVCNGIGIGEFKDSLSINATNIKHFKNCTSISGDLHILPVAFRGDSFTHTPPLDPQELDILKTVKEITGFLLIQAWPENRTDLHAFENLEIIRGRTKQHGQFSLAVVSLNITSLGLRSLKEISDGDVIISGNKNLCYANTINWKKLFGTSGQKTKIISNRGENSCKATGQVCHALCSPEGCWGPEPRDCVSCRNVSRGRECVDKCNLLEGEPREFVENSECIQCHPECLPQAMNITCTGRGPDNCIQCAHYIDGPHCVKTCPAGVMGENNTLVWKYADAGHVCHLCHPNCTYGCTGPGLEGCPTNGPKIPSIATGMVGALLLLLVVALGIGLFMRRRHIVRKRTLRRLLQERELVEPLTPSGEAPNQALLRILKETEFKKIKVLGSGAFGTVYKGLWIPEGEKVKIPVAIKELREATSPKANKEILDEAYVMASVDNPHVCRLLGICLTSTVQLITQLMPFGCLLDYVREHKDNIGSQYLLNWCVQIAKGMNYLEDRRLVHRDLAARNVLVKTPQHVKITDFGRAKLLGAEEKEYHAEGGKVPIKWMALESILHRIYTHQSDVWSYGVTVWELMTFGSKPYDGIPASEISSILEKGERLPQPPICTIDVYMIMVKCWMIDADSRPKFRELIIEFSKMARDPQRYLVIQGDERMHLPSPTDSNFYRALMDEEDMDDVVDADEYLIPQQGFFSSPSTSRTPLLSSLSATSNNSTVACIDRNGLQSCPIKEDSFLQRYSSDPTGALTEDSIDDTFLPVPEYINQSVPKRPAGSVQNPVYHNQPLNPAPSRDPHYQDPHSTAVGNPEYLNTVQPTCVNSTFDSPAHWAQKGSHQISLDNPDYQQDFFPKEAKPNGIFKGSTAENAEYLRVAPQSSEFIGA
Chain of Epidermal growth factor receptor (Homo sapiens) (P00533 whole entry): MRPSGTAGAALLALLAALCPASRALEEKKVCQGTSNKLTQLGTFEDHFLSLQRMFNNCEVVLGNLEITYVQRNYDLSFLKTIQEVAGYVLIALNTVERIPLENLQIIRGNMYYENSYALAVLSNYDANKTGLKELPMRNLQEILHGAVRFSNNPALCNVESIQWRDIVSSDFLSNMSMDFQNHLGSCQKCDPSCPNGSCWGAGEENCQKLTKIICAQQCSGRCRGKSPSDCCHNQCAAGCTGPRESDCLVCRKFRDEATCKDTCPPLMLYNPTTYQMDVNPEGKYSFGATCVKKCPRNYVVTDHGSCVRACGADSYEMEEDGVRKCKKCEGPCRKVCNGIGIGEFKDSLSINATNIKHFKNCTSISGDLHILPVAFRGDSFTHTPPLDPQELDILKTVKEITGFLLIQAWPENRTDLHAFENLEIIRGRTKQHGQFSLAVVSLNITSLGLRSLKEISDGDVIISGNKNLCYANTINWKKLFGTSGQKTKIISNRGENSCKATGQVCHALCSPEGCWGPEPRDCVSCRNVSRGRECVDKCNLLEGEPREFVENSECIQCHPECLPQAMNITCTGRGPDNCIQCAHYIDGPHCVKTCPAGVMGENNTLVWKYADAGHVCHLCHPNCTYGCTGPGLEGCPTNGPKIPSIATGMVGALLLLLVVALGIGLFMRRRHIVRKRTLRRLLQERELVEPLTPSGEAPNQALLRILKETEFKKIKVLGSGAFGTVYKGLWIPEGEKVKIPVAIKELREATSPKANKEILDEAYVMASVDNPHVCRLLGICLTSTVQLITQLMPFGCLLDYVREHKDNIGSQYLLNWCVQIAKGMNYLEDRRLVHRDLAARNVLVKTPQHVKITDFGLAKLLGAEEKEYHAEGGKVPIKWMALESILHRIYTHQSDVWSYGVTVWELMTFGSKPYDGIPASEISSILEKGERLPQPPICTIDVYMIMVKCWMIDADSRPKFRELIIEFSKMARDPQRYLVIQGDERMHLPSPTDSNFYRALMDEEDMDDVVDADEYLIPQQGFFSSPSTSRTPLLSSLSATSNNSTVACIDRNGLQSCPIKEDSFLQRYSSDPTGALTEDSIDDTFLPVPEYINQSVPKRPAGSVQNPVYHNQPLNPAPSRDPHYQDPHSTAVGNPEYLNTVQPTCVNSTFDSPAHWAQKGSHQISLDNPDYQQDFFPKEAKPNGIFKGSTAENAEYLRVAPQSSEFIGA
Chain of Epidermal growth factor receptor (Homo sapiens), P00533 [L861Q] (P00533 whole entry L861Q): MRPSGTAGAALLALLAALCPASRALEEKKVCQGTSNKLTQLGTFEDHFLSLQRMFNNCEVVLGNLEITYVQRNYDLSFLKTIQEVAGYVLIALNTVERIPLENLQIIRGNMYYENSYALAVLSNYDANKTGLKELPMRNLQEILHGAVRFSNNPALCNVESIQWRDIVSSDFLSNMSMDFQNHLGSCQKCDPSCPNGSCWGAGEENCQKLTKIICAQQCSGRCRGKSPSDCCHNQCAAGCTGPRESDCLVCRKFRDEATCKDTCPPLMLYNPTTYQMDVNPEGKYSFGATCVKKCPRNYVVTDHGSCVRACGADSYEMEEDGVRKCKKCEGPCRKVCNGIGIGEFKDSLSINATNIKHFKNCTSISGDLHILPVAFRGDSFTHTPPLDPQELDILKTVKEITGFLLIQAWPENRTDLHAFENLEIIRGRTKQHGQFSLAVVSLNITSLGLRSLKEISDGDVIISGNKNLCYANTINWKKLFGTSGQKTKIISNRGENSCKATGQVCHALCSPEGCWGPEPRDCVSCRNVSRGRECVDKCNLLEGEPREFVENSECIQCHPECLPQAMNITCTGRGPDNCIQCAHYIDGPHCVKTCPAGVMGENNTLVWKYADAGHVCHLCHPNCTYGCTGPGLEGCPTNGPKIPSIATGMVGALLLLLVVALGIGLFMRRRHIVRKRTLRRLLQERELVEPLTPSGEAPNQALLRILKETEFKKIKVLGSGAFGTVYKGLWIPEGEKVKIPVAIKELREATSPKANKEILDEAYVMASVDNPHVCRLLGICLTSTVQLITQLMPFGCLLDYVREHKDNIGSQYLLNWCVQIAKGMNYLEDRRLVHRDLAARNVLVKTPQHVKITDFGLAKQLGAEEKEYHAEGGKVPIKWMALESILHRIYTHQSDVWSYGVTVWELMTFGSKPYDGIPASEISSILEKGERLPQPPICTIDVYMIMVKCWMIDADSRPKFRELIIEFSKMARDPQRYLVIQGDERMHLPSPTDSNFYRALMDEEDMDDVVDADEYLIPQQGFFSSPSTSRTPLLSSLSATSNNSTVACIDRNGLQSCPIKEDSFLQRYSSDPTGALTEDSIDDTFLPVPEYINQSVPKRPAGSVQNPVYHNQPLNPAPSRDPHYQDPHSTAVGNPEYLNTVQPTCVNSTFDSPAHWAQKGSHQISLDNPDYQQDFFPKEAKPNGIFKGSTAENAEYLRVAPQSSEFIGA

As usually defined, the inhibition is the relative decrease from the control value, in per cent. Take `Fc1ccc(-c2ncn(CCCN3CCOCC3)c2-c2ccncc2)cc1`: the inhibition in test [1] was -6.18%; in test [2], 0.11%; in [3], -0.13%; in test [4], 0.44%; in test [5] it was 1.09%; in [6], -0.51%. In addition, the inhibition was -2.87% in [7], -1.64% in test [8], -2.82% in [9] and -1.82% in test [10].

With `NC(=O)c1ccc(Oc2nccc(-c3c(-c4ccc(F)cc4)ncn3C3CCNCC3)n2)cc1`, the inhibition in [1] turned out to be 4.26%; in [2], 0.13%; in test [3], 0.3%; in test [4], 0.48%; in test [5], 1.21%; in test [6], 3.13%. In addition, the inhibition turned out to be 2.9% in [7], 2.71% in test [8], 5.43% in test [9] and 2.31% in test [10].

For `C[C@@H](Oc1cc(-n2cnc3ccc(OC4CCN(C)CC4)cc32)sc1C(N)=O)c1ccccc1Cl`, the inhibition amounted to 5.07% in [1]; 1.72% in test [2]; 4.56% in [3]; 0.49% in test [4]; 3.58% in [5]; 1.45% in test [6]. Also, the inhibition in [7] worked out at 3.56%; in test [8] it was 2.71%; in test [9] it was 4.46%; in test [10], 0.91%.

Consider `CN1CCN(CCCNc2nc3ccc(Oc4ccc(NC(=O)Nc5cc(C(F)(F)F)ccc5F)cc4)cc3[nH]2)CC1`, for which the inhibition in [1] was -3.31%; in test [2] it was 73.9%; in [3] it was 83.6%; in test [4] it was -3.44%; in test [5] it was 0.24%; in test [6], 1%. In addition, the inhibition in test [7] was 0.13%; in test [8], 0.67%; in test [9], -4.02%; in [10], 0.51%.

For the molecule `C#Cc1cccc(Nc2ncnc3ccc(OCCCCNCCS(C)(=O)=O)cc23)c1`, the inhibition in test [1] worked out at 8.24%; in test [2], 4.72%; in test [3], 9.88%; in test [4], 75.9%; in [5], 85.4%; in [6], 96.8%. Moreover, the inhibition came out at 97.7% in [7], 91.7% in [8], 97.6% in [9] and 3.8% in test [10].

For the molecule `CN(C)CCCNc1nccc(-c2c(-c3ccc(F)cc3)nn3cc(C(F)(F)F)ccc23)n1`, the inhibition was -0.64% in [1]; 5.29% in test [2]; 11.1% in test [3]; -2.27% in [4]; 1.24% in [5]; 0.77% in test [6]. The inhibition in [7] is 2.36%; in [8], 1.57%; in test [9], -2.56%; in test [10], 1.53%.

As for `Fc1ccc(-c2ncn(C3CCNCC3)c2-c2ccnc(Oc3ccc(Oc4ccccc4)cc3)n2)cc1`, the inhibition in test [1] was 3.28%; in [2], 2.83%; in [3], 14.8%; in test [4] it was 2.08%; in test [5], 4.02%; in test [6] it was -0.18%. For the same molecule, the inhibition in test [7] turned out to be 11.3%; in test [8] it was 2.06%; in test [9], 6.3%; in test [10], 1.46%.

Consider `CN(c1ccc(NC(=O)Nc2c(Cl)cccc2Cl)cc1)c1ccnc(Nc2cccc(CS(C)(=O)=O)c2)n1`, for which the inhibition in test [1] stood at 19.5%; in test [2], 11.1%; in [3] it was 26.9%; in [4], 2.38%; in test [5], 5.8%; in test [6], 1.91%. Also, the inhibition in test [7] amounted to 8.57%; in test [8] it was 4.35%; in [9] it was 7.45%; in [10] it was 1.27%.

On to `FC(F)(F)c1cccc(Nc2nccc(-c3cnn4nc(-c5ccccc5)ccc34)n2)c1`, for which the inhibition in test [1] is 1.44%; in [2], 0.05%; in [3], 2.08%; in [4] it was -0.78%; in test [5] it was 0.92%; in [6], -0.7%. In addition, the inhibition is -0.57% in test [7], 1.2% in [8], 0.07% in [9] and 1.28% in [10].

For `CCS(=O)(=O)c1ccc(OC)c(Nc2ncc(-c3ccccc3Cl)o2)c1`, the inhibition in test [1] is 1.96%; in test [2], 3.73%; in test [3], 8.46%; in test [4], -0.49%; in test [5], 0.66%; in [6] it was -1.25%. For the same molecule, the inhibition in [7] was 7.46%; in [8], 2.33%; in [9], 1.22%; in test [10], 1.78%.

For `COc1ccc2ncn(-c3cc(O[C@H](C)c4ccccc4Cl)c(C(N)=O)s3)c2c1`, the inhibition is 4.14% in [1]; 1.2% in [2]; 0.87% in test [3]; -5.57% in test [4]; -2.35% in test [5]; 0.76% in test [6]. Besides, the inhibition in [7] amounted to 6.08%; in [8] it was 3.26%; in [9] it was 1.91%; in test [10], 1.16%.

As to `Cc1ccc(C(=O)NC(C)C)cc1-c1ccc(C(=O)NCC2CC2)cc1`, the inhibition in [2] is -0.36%; in test [3], 0.09%; in [4], 0.3%; in [5], 1.34%; in test [6] it was -1.62%; in test [7] it was -1.21%. For the same molecule, the inhibition was -0.86% in test [8], -2.64% in test [9] and -0.77% in test [10].

Take `N#Cc1ccc(Oc2nccc(-c3c(-c4ccc(F)cc4)ncn3C3CCNCC3)n2)cc1`: the inhibition in test [1] is 0.87%; in test [2], 6.23%; in test [3], 6.42%; in test [4] it was -1.1%; in [5], 2.76%; in [6], -0.31%. Further, the inhibition was determined as 7.36% in test [7], 3.45% in test [8], 3.57% in test [9] and 1.89% in test [10].

Regarding `NC(=O)c1cc(-c2ccncc2)cc(-c2ccccc2)c1N`, the inhibition in [1] is 16.1%; in test [2], 4.49%; in test [3], 27.6%; in test [4] it was 8.28%; in test [5] it was 18%; in test [6] it was 4.58%. The inhibition is 39.7% in test [7], 3.24% in test [8], 11.9% in test [9] and 1.64% in test [10].

On to `NS(=O)(=O)c1ccc(N/N=C2\C(=O)Nc3ccc(-c4cnco4)cc32)cc1`, for which the inhibition was found to be 4.17% in [1]; 1.59% in test [2]; 2.15% in [3]; 9.52% in test [4]; 12.9% in test [5]; 2.54% in test [6]. Besides, the inhibition in test [7] was 6.44%; in test [8], 2.45%; in [9], 4.95%; in test [10], 0.19%.

For the molecule `O=C1Nc2ccccc2/C1=C/Nc1ccc(-n2cncn2)cc1`, the inhibition is 7.33% in test [1]; -0.37% in test [2]; 0.37% in [3]; 4.22% in test [4]; 4.08% in [5]; 2.81% in test [6]. Moreover, the inhibition in test [7] worked out at 4.05%; in test [8], 3.11%; in test [9], 4.38%; in test [10], 2.21%.

Take `c1ccc(Oc2ccc(Nc3ncc(-c4ccccc4)o3)cc2)cc1`: the inhibition in [1] was 1.07%; in [2], 0.51%; in [3] it was 0.6%; in test [4] it was 1.92%; in [5], 3.79%; in test [6], 1.22%. In addition, the inhibition in test [7] stood at 0.93%; in test [8] it was 1.49%; in test [9] it was 3.06%; in test [10] it was 0.57%.
